Assay results reported in PubChem BioAssay.
Active and inactive are the calls of the source. Unless noted, how the calls were made is not given here.

Key:
[1] = A549 cell viability effects, profiling panel, calcein-AM fluorescence, 48 h, basal (AID 1162); details: higher = more signal; further: test concentration not given here
[2] = adipocyte viability effects, profiling panel, cell-based, 3T3-L1 adipocytes, calcein-AM fluorescence, 48 h, basal (AID 1163); details: 3T3-L1 adipocytes viability, higher = more signal; further: test concentration not given here
[3] = HepG2 cell viability effects, profiling panel, calcein-AM fluorescence, 48 h, basal (AID 1164); details: higher = more signal; further: test concentration not given here
[4] = MM1S cell viability effects, profiling panel, calcein-AM fluorescence, 48 h, basal (AID 1165); details: higher = more signal;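 further: viability of MM1S multiple myeloma cells under basal unstimulated conditions; test concentration not given here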
[5] = basal RPMI8226 viability, no added stimulus, profiling panel, cell-based, calcein-AM fluorescence, 48 h, PK04 Diversity Set (AID 1166); details: RPMI8226 myeloma viability, higher = more signal;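 further: cells grown under basal conditions without added stimulus; test concentration not given here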
[6] = basal HepG2 mitochondrial membrane potential changes, profiling panel, cell-based, JC-1 fluorescence, 24 h, 100 nL compound (AID 1167); details: higher = more signal; further: test concentration not given here
[7] = basal 3T3-L1 adipocyte mitochondrial potential changes, profiling panel, cell-based, JC-1 fluorescence, 3T3-L1 adipocytes, 24 h, 100 nL compound (AID 1168); details: JC-1 mitochondrial fluorescence, higher = more signal, called active from +8 up or from −8 down; further: test concentration not given here
[8] = basal RPMI8226 mitochondrial membrane potential changes, profiling panel, cell-based, JC-1 fluorescence, 24 h, 100 nL compound (AID 1169); details: RPMI8226 myeloma, JC-1 mitochondrial potential fluorescence, higher = more signal; further: test concentration not given here
[9] = basal MM1S mitochondrial membrane potential changes, profiling panel, cell-based, JC-1 fluorescence, 24 h, 100 nL compound (AID 1170); details: higher = more signal; further: test concentration not given here
[10] = A549 lung cancer cell viability effects, profiling panel, resazurin fluorescence, 24 h, PK04 Diversity Set (AID 1171); details: higher = more signal, called active from +8 up or from −8 down; further: test concentration not given here
[11] = HepG2 liver cancer cell viability effects, profiling panel, resazurin fluorescence, 24 h, PK04 Diversity Set (AID 1172); details: higher = more signal; further: test concentration not given here
[12] = basal S. cerevisiae growth modulation, no modifier, primary screen, OD600, strain BY4716, 24 h, basal condition (AID 1173); details: OD600, 24 h, higher = more signal, called active from +8 up or from −8 down
[13] = MM1S myeloma cell viability, profiling panel, resazurin fluorescence, basal, 24 h, PK04 Diversity Set (AID 1174); details: higher = more signal, called active from +8 up or from −8 down;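 further: MM1S multiple myeloma cell line; test concentration not given here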
[14] = target: Dihydroorotate dehydrogenase (quinone), mitochondrial (Plasmodium falciparum (isolate 3D7)) (UniProt Q08210); assay: PfDHODH enzyme inhibitors, primary screen, biochemical, C-terminal His tag, absorbance 600 nm (AID 1175); details: DCIP absorbance 600 nm, higher = more signal, called active from +8 up or from −8 down;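 further: recombinant parasite enzyme with a five histidine tag at its C terminus; test concentration not given here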
Dihydroorotate dehydrogenase (quinone), mitochondrial (Plasmodium falciparum (isolate 3D7)), sequence (Q08210 whole entry, looked up): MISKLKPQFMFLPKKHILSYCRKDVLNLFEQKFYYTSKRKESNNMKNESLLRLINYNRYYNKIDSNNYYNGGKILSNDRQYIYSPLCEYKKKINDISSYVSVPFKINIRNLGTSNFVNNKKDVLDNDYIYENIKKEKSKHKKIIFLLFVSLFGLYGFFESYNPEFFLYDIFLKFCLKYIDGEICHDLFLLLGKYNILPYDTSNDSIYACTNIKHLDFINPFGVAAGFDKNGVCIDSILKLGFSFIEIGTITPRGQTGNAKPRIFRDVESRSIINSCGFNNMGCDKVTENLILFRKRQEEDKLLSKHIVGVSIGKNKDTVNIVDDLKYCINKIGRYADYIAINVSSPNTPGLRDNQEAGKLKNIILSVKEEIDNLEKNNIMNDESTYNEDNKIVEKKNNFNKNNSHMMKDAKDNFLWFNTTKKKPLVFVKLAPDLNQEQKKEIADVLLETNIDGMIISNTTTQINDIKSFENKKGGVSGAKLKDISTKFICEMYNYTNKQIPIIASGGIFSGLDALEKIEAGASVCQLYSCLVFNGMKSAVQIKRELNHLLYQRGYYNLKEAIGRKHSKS

[15] = P. aeruginosa biofilm formation inhibitors, primary screen, strain PAO1, LB-PBS medium, absorbance 600 nm (AID 1176); further: test concentration not given here; details: P. aeruginosa PAO1 growth/biofilm, A600, 12 h; higher = more signal
[16] = S. cerevisiae RM11-1a growth modifiers, primary screen, strain RM11-1a, OD600, basal, 24 h (AID 1177); details: OD600, 24 h, higher = more signal, called active from +8 up or from −8 down;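 further: cultures grown under basal conditions with no added stressor; test concentration not given here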
[17] = E. coli acrAB mutant growth effects, primary screen, E. coli filamentation inducers, strain DRC39, OD650, 24 h (AID 1178); details: higher = more signal, called active from +8 up or from −8 down;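 further: growth measured as culture turbidity by optical density at 650 nm; test concentration not given here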
[18] = E. coli acrAB mutant growth effects, primary screen, E. coli filamentation inducers, strain DRC39, OD650, 48 h (AID 1179);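 further: screen aims at cell division blockers that make cells filament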; details: E. coli DRC39 delta-acrAB growth, higher = more signal, called active from +8 up or from −8 down
[19] = RPMI8226 myeloma cell viability, profiling panel, resazurin fluorescence, basal, 24 h, PK04 Diversity Set (AID 1180); details: higher = more signal;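 further: RPMI8826 multiple myeloma cell line at 5000 cells per well; test concentration not given here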
[20] = target: E3 ubiquitin-protein ligase XIAP (Homo sapiens) (UniProt P98170); assay: XIAP binders, primary screen, biophysical, small-molecule microarray, fluorescence 635 nm (AID 1181); details: small-molecule microarray binding, higher = more signal;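 further: score merges 667 nm emission and signal to noise over triplicate slides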
E3 ubiquitin-protein ligase XIAP (Homo sapiens), sequence (P98170 whole entry, looked up): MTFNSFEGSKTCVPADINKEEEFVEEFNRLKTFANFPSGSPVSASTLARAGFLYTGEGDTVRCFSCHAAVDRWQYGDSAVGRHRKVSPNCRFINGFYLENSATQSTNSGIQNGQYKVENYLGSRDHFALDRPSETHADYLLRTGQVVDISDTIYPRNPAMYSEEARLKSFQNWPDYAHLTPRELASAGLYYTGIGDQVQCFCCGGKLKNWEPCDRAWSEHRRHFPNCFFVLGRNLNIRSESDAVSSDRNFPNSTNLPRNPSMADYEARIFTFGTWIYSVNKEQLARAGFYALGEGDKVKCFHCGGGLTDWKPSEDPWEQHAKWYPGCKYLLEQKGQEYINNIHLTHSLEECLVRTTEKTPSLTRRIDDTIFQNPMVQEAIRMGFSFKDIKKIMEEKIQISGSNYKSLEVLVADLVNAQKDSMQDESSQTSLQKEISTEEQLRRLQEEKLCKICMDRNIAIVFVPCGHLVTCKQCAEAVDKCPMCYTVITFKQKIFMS

Row | SMILES | z-score [1] | z-score [2] | z-score [3] | z-score [4] | z-score [5] | z-score [6] | z-score [7] | z-score [8] | z-score [9] | z-score [10] | z-score [11] | z-score [12] | z-score [13] | composite z-score [14] | z-score [15] | z-score [16] | z-score [17] | z-score [18] | z-score [19] | composite z-score [20]
1 | COc1ccc(C(O)C2C=CC3C(=O)N(c4ccccc4)C(=O)C3N2Nc2ccc([N+](=O)[O-])cc2)cc1 (stereo not given) | -0.27 | -1.06 | 0.168 | -0.495 | 0.0223 | -0.378 | -1.52 (inactive) | 0.0302 | -0.909 | 0.0404 (inactive) | -0.724 | 0.402 (inactive) | -0.754 (inactive) | -0.0727 (inactive) | 0.837 (inactive) | 0.613 (inactive) | -1.2 (inactive) | -0.996 (inactive) | -0.502 | 0.21
2 | COc1ccc([Si](C)(C)[C@H]2[C@H](CCn3cc([C@H](O)c4ccccc4)nn3)O[C@@]3(C(=O)N(Cc4ccc(N5C(=O)c6cccc7cccc5c67)cc4)c4ccccc43)[C@@H]2C)cc1 | 0.332 | -0.488 | 1.02 | -0.702 | -0.74 | 1.58 | -0.526 (inactive) | -0.296 | 0.516 | -1.26 (inactive) | -0.0876 | 0.0957 (inactive) | -1.96 (inactive) | 0.468 (inactive) | 1.03 (inactive) | 1.26 (inactive) | 1.57 (inactive) | 1.45 (inactive) | -0.761 | -0.031
3 | CC(=O)NCCCC[C@@H]1NC(=O)[C@H]2C[C@@H](C(=O)NCCCC[N+](C)(C)C)[C@@H](c3cccc(OCCO)c3)N2C1=O | -0.443 | 0.247 | -0.641 | -1.7 | 0.206 | 0.105 | 0.169 (inactive) | -0.336 | 1.03 | -0.549 (inactive) | -0.704 | 0.294 (inactive) | 0.785 (inactive) | -30.8 (active) | 0.45 (inactive) | -0.724 (inactive) | 0.417 (inactive) | -0.369 (inactive) | 0.228 | 0.0223
4 | COC(=O)[C@@]1(Cc2ccccc2N=[N+]=[N-])N=C(c2ccc(OCCCO)cc2)O[C@H]1c1ccccc1N=[N+]=[N-] | -1.53 | 0.342 | -5.52 | -3.65 | -4.04 | -1.63 | -0.0913 (inactive) | -1.13 | -2.92 | -2.94 (inactive) | -4.43 | -0.596 (inactive) | -8.41 (active) | -0.071 (inactive) | 0.715 (inactive) | 0.897 (inactive) | 2.12 (inactive) | 1.91 (inactive) | -6.83 | 0.0296
5 | C=C(C)C1CCC(C(O)C2C=CC3C(=O)N(C)C(=O)C3N2N2CCCCC2)CC1 (stereo not given) | -1.25 | -1.16 | -0.774 | -0.683 | -0.665 | -1.38 | -1.53 (inactive) | 0.887 | -0.31 | 0.262 (inactive) | -0.689 | 0.08 (inactive) | -1.19 (inactive) | 0.112 (inactive) | 0.751 (inactive) | 1.82 (inactive) | -0.742 (inactive) | -0.654 (inactive) | -0.954 | 0.62
